Measurements as given in PubChem BioAssay (NCATS).
Values joined by “and” are separate entries in the source; they are usually repeats but may differ in a detail not shown here. Identical values can stand only once. Results filed as inconclusive are left out. Active and inactive are the calls of the source. The call rests on the fitted dose curve; in most records, active means well fitted curve in the direction sought with a large enough effect; inconclusive means small, poorly fitted or top-dose-only effect, or another doubt; inactive means no such curve, though single readings can be large; an effect the other way counts as inactive or inconclusive.

Experiments:
[1] = BET inhibitor-based combinations targeting novel dependencies in MECOM-rearranged (r) AML: OCI-AML3 cell line (AID 2202232); settings: CellTiter-Glo luminescence, 48 h; Potency: OCI-AML3 viability; series mostly up to 46 µM; further: nearly all actives have a fitted effect of over 35% in size
Procedure, shortened: (§1)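 Viability of cells (500 per well) is scored by luminescent CellTiter-Glo at 48 hr post-dosing. Eleven-point titrations are normalized to DMSO and empty controls and reduced to AUC values.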

[2] = BET inhibitor-based combinations targeting novel dependencies in MECOM-rearranged (r) AML: MV-4-11 cell line (AID 2202233); settings: MV-4-11 AML viability, CellTiter-Glo luminescence, 48 h; series mostly up to 46 µM; further: nearly all actives have a fitted effect of over 45% in size
Procedure, shortened: (§2)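 Using pin-tool transfer, drugs were added in 11 doses to cells (500/well), incubated 48 hr, and assessed with CellTiter-Glo. Z-AUC is a mean-centring transformation applied separately to each screened line.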

[3] = BET inhibitor-based combinations targeting novel dependencies in MECOM-rearranged (r) AML: HNT-34 cell line (AID 2202234); settings: HNT-34 AML viability, CellTiter-Glo luminescence, 48 h; series mostly up to 46 µM; further: nearly all actives have a fitted effect of over 35% in size
Procedure, shortened: as §2

[4] = BET inhibitor-based combinations targeting novel dependencies in MECOM-rearranged (r) AML: UCSD-AML1 cell line (AID 2202235); settings: UCSD-AML1 AML cells viability, CellTiter-Glo, 48 h; series mostly up to 46 µM; further: nearly all actives have a fitted effect of over 40% in size
Procedure, shortened: as §2

[5] = BET inhibitor-based combinations targeting novel dependencies in MECOM-rearranged (r) AML: AML-191 cell line (AID 2202236; further: nearly all actives have a fitted effect of over 35% in size); settings: AML-191 viability, CellTiter-Glo luminescence, 48 h; series mostly up to 46 µM
Procedure, shortened: as §1

[6] = BET inhibitor-based combinations targeting novel dependencies in MECOM-rearranged (r) AML: AML-194 cell line (AID 2202237; further: nearly all actives have a fitted effect of over 40% in size); settings: AML-194 (MECOM-r AML) viability, CellTiter-Glo, 48 h; series mostly up to 46 µM
Procedure, shortened: as §1

Measured: Potency
Potency means the concentration at half of the fitted maximal effect.

Nc1nc2c(c(=O)[nH]1)N1CN(c3ccc(C(=O)N[C@@H](CCC(=O)O)C(=O)O)cc3)CC1CN2 (stereo not given in full)
active: [1] 1.66 µM | [2] 1.05 µM | [3] 9.34 µM | [4] 0.934 µM

Cc1ccc(C(=O)N(CCCN)[C@@H](c2oc3cc(Cl)ccc3c(=O)c2Cc2ccccc2)C(C)C)cc1
active: [1] 0.0263 µM | [2] 0.0372 µM | [3] 0.0132 µM | [4] 0.0148 µM | [5] 0.0468 µM

CCOC(=O)c1c(CSc2ccccc2)n(C)c2cc(Br)c(O)c(CN(C)C)c12
active: [1] 11.8 µM | [2] 18.6 µM | [3] 11.8 µM

Cc1ccc2nc(NCCN)c3ncc(C)n3c2c1
active: [1] 9.34 µM | [2] 4.68 µM | [3] 8.33 µM | [4] 7.42 µM | [5] 5.9 µM | [6] 8.33 µM

COC1(c2sc3c(N4CCOCC4)nc(-c4cnc(N)nc4)nc3c2C)COC1
active: [1] 0.525 µM | [2] 0.59 µM | [3] 0.468 µM | [4] 0.186 µM

Cc1cc(C)c(CNC(=O)c2cc(-c3ccc(N4CCN(C)CC4)nc3)cc3c2c(C)cn3C(C)C)c(=O)[nH]1
inactive: [4]
active: [1] 18.6 µM | [2] 23.5 µM and 20.9 µM | [3] 23.5 µM

COc1ccc(S(=O)(=O)N(CCO)c2ccccc2CN(C)C/C=C/c2ccc(Cl)cc2)cc1
active: [1] 14.8 µM | [2] 18.6 µM | [3] 13.2 µM | [4] 16.6 µM | [5] 14.8 µM | [6] 18.6 µM

COc1ccc(S(=O)(=O)N[C@@H](CNc2nc(C)nc(N3CCC(c4ccc5c(n4)NCCC5)CC3)c2C)C(=O)O)cc1
inactive: all assays above

COc1cc(-c2cn(C)c(=O)c3cnccc23)c(OC)cc1CN(C)C
active: [1] 1.18 µM | [2] 4.17 µM
inactive: all other assays above

CNCCn1c(=O)c2cc(OC)c(OC)cc2c2cnc3cc4c(cc3c21)OCO4
active: [1] 0.0215 µM | [2] 0.0152 µM | [3] 0.0121 µM | [4] 0.0191 µM | [5] 0.0241 µM | [6] 0.0241 µM

CCNC(=O)Nc1ccc(-c2nc3c(c(N4CCOC[C@@H]4C)n2)CCN(C2COC2)C3)cc1
active: [1] 1.48 µM | [2] 1.32 µM | [3] 1.05 µM

CCCN(CCC)C(=O)C1=Cc2ccc(-c3ccc(C(=O)N4CCCC4)cc3)cc2N=C(N)C1
active: [1] 16.6 µM | [2] 16.6 µM | [3] 18.6 µM | [5] 18.6 µM | [6] 26.3 µM
inactive: [4]

CC(C)(O)CC[C@@H](O)[C@](C)(O)[C@H]1CC[C@@]2(O)C3=CC(=O)[C@@H]4C[C@@H](O)[C@@H](O)C[C@]4(C)[C@H]3CC[C@]12C
inactive: all assays above

COc1ccc(-c2oc3c(CC=C(C)C)c(OC4O[C@H](CO)[C@@H](O)[C@H](O)[C@H]4O)cc(O)c3c(=O)c2OC2O[C@@H](C)[C@H](O)[C@@H](O)[C@H]2O)cc1 (stereo not given in full)
inactive: all assays above

N#Cc1c(N)nc(N)nc1N[C@H](c1nc2c(F)ccc(Cl)c2c(=O)n1-c1cccnc1)C1CC1
active: [1] 6.61 µM | [2] 3.32 µM | [3] 16.6 µM | [4] 5.9 µM

CC1(C)CCC2(CC1)N[C@@H](C(=O)N[C@@H]1CC[C@@H](C(N)=O)OC1)[C@H](c1ccnc(Cl)c1F)[C@]21C(=O)Nc2cc(Cl)ccc21
active: [1] 0.715 µM | [2] 0.0715 µM | [3] 0.16 µM | [4] 0.201 µM | [5] 0.358 µM | [6] 0.637 µM

CC(C)n1c(/C=C/[C@H](O)C[C@H](O)CC(=O)O)c(-c2ccc(F)cc2)c2ccccc21
active: [1] 3.32 µM | [2] 11.8 µM | [3] 8.33 µM | [4] 11.8 µM

CC/C(=C(/c1ccc(O)cc1)c1ccc(OCCNC)cc1)c1ccccc1
active: [1] 14.8 µM | [2] 8.33 µM | [3] 23.5 µM | [4] 9.34 µM | [5] 13.2 µM | [6] 13.2 µM

CN(C)CCCOc1ccc(-c2ccc3ncc4c(c3c2)n(C2CCOCC2)c(=O)n4C)cn1
active: [1] 7.23 µM | [2] 4.07 µM | [3] 2.57 µM

CN(C)CCN1C(=O)c2cccc3cc(NC(N)=O)cc(c23)C1=O
active: [1] 13.2 µM | [2] 2.95 µM | [3] 8.33 µM | [4] 5.9 µM | [5] 9.34 µM | [6] 9.34 µM

Cc1ccc(-c2nn(C(C)(C)CNC(=O)c3ccncc3)c3ncnc(N)c23)cc1
active: [1] 16.6 µM | [2] 11.8 µM | [3] 8.33 µM | [4] 7.42 µM | [5] 7.42 µM | [6] 7.42 µM

O=C(NC[C@H](O)CO)c1ccncc1Nc1ccc(I)cc1F
active: [1] 0.0332 µM | [2] 5.9 µM | [3] 0.468 µM | [4] 0.372 µM

CC(C)(C)C[C@H]1N[C@@H](C(=O)NC2CCC(O)CC2)[C@H](c2cccc(Cl)c2F)[C@@]12C(=O)Nc1cc(Cl)ccc12 (stereo not given in full)
active: [1] 4.17 µM | [2] 0.742 µM | [3] 0.934 µM | [4] 1.66 µM | [5] 2.35 µM | [6] 3.32 µM

CC(C)C[C@H](NC(=O)c1cc2ccccc2s1)C(=O)N1CCN(C(=O)[C@H](CO)NS(=O)(=O)c2ccc(Cl)cc2Cl)CC1
inactive: [4]
active: [1] 18.6 µM | [2] 23.5 µM | [3] 26.3 µM

CC(C)Oc1ccc(-c2nn([C@@H](C)c3oc4ccc(F)cc4c(=O)c3-c3cccc(F)c3)c3ncnc(N)c23)cc1F
inactive: [4]
active: [1] 11.8 µM | [2] 16.6 µM | [3] 20.9 µM

O=C(NC1CC1)c1cccc(-c2ccc3c(NC(=O)C4CC4)n[nH]c3c2)c1
active: [1] 10.5 µM | [2] 8.33 µM | [3] 3.32 µM | [4] 4.68 µM | [5] 2.95 µM | [6] 4.68 µM

CN[C@H]1CN(c2ccc3c(=O)c(C(=O)O)cn(-c4nccs4)c3n2)C[C@@H]1OC
active: [1] 1.08 µM | [2] 0.27 µM | [3] 0.679 µM | [4] 0.855 µM | [5] 1.35 µM | [6] 1.52 µM

Cc1c(Cl)cccc1S(=O)(=O)Nc1nc(CCN2CCOCC2=O)cs1
inactive: [2] | [3] | [4]
active: [1] 0.0742 µM

CC(=O)O[C@@]12CO[C@@H]1C[C@H](O)[C@@]1(C)C(=O)[C@H](O)C3=C(C)[C@@H](OC(=O)[C@H](O)[C@@H](NC(=O)OC(C)(C)C)c4ccccc4)C[C@@](O)([C@@H](OC(=O)c4ccccc4)[C@H]21)C3(C)C
active: [1] 0.0033 µM | [2] 0.0042 µM | [3] 0.0037 µM | [4] 0.0047 µM | [5] 0.0132 µM | [6] 0.0148 µM

COc1ccc([C@@H](O)[C@@H](C)Oc2ccc([C@H]3O[C@H](c4ccc(O[C@H](C)[C@H](O)c5ccc(OC)c(OC)c5)c(OC)c4)[C@H](C)[C@H]3C)cc2OC)cc1OC
active: [1] 1.05 µM | [2] 4.17 µM | [3] 23.5 µM | [4] 18.6 µM | [5] 18.6 µM

C=CCNC1=C2CC(C)CC(OC)C(O)C(C)/C=C(\C)C(OC(N)=O)C(OC)/C=C/C=C(\C)C(=O)NC(=CC1=O)C2=O (stereo not given)
active: [1] 0.662 µM | [2] 0.166 µM | [3] 3.32 µM

CN(C(=O)c1c(O)c2ccccc2n(C)c1=O)c1ccccc1
inactive: all assays above

CN1CCN(Cc2ccc(Nc3ncc(Cl)c(Nc4ccccc4S(=O)(=O)N(C)C)n3)cc2)CC1
active: [1] 0.191 µM | [2] 0.0539 µM | [3] 0.108 µM | [4] 0.135 µM | [5] 0.152 µM | [6] 0.215 µM

C=C1CC[C@@H]2[C@](C)(CO)[C@H](O)CC[C@@]2(C)[C@@H]1C/C=C1/C(=O)OC[C@H]1O
active: [1] 3.72 µM | [2] 2.95 µM | [3] 5.25 µM | [4] 10.5 µM | [5] 5.9 µM | [6] 9.34 µM

C[N+](C)(C)CC(=O)O
inactive: all assays above

Cc1ncc(NC(=O)c2cccc(C(F)(F)F)c2)cc1-c1cnc(OC2CCOCC2)c(N2CCOCC2)c1
active: [1] 0.0833 µM | [2] 16.6 µM | [3] 6.61 µM | [4] 8.33 µM | [5] 11.8 µM

COc1cc(C(N)=O)ccc1NC(=O)[C@@H]1N[C@@H](CC(C)(C)C)[C@@]2(C(=O)Nc3cc(Cl)ccc32)[C@H]1c1cccc(Cl)c1F
active: [1] 0.934 µM | [2] 0.0934 µM | [3] 0.148 µM | [4] 0.209 µM | [5] 0.468 µM

CN(C)C/C=C/C(=O)Nc1ccc(C(=O)N2CCC[C@@H](Nc3ncc(Cl)c(-c4c[nH]c5ccccc45)n3)C2)cc1
active: [1] 0.372 µM | [2] 0.235 µM | [3] 0.235 µM | [4] 0.468 µM | [5] 2.35 µM | [6] 1.66 µM

CCc1ccc(N(CC(C)C)S(=O)(=O)c2ccc(OCC3CCOCC3)c(CO)c2)cc1
active: [1] 14.8 µM | [2] 18.6 µM
inactive: [4]

C=CC(=O)N1CCC(C2CCNc3c(C(N)=O)c(-c4ccc(Oc5ccccc5)cc4)nn32)CC1 (stereo not given)
active: [1] 13.2 µM | [2] 10.5 µM
inactive: [4]
